Results on 85 compounds are retold here after PubChem BioAssay AID588579 (National Center for Advancing Translational Sciences (NCATS), 2011).

Where “and” joins values, the source holds several entries; their conditions need not be identical. Identical values can stand only once. About 2,200 (0.55%) of roughly 400,000 compounds were called active. About 1% were inconclusive and are not listed. Shown is part of a subset that was picked to be rich in actives. A number with no mark means an inactive call. Calls come from the whole dose curve; as a rule, active = well fitted inhibition curve with a large enough effect; inconclusive = small, poorly fitted or top-dose-only effect, or another doubt; inactive = no such curve, though single readings can be large or run the other way. Positions of bridges follow the written chain, without caps; N, C: chain ends. Residues, ends and D or L forms follow the SMILES beside them.
% is set by controls: 0 for no effect and ±100 for the full control effect; potency is the fitted concentration of half-maximal effect.

In the assay the target is DNA polymerase kappa (Homo sapiens) (UniProt Q9UBT6). In words: qHTS for Inhibitors of Polymerase Kappa. The settings on record: purified Pol kappa, fluorescent DNA synthesis assay, 10 min; series mostly up to 107 µM; activity, negative = inhibition: at the top concentration. In short, it runs like this: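 10 nM Pol kappa was preincubated with compounds for 15 min at room temperature. Reaction started with 50 nM (final) substrate. Fluorescence read kinetically at 0 and 10 min.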
Sequence of DNA polymerase kappa (Homo sapiens) (Q9UBT6 whole entry, looked up): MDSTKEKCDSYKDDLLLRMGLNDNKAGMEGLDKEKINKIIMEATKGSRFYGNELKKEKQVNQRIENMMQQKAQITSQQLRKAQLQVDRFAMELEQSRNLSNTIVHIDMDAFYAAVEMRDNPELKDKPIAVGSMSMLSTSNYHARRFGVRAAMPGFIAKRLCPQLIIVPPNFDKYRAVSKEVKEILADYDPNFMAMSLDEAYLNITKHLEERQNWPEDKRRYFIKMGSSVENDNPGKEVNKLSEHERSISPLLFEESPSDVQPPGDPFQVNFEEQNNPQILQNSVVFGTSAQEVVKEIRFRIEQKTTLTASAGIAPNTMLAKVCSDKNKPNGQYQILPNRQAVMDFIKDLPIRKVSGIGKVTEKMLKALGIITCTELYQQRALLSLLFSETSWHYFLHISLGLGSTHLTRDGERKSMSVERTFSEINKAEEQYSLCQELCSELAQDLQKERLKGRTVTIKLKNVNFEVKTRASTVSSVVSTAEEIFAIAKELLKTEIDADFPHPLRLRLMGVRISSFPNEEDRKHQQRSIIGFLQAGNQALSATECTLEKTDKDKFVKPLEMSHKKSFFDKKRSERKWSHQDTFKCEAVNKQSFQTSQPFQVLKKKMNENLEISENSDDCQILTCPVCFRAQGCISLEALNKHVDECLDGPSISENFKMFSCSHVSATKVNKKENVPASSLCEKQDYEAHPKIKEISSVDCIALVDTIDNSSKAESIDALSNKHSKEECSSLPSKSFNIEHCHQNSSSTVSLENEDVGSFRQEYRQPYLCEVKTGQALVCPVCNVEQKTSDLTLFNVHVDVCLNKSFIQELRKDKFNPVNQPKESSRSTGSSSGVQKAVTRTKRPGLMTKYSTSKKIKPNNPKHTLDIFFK
A general note: Quantitative high-throughput screening tests each substance at several concentrations.
For `CCn1ccnc1C[C@@H]1COc2ccccc2O1`, the “activity, negative = inhibition” value was -7.82% [at 19.4 µM].
For `CCOc1ccc(NC(=O)c2ccc(NC(=O)COC(=O)c3ccc(NC(=O)CC#N)cc3)cc2)cc1`, the Potency was 22.4 µM (active).
For `O=C(O)c1ccc(NS(=O)(=O)c2ccc3c(c2)C(=O)c2cc(S(=O)(=O)Nc4ccc(C(=O)O)cc4)ccc2-3)cc1`, the Potency was 79.4 µM (active).
For `CC1(C)N=C(SCc2ccccc2Cl)c2ccccc2N1`, the “activity, negative = inhibition” value was -2.08%.
On the same count and under the same terms, in the case of `CCN(CC)Cc1nc2sc(C)c(C)c2c(=O)[nH]1` it was 3.84%; in that of `CC(=O)CC(c1ccccc1)C1C(=O)Oc2ccccc2C1=O` (stereo not given), -4.26% [at 60.1 µM].
Same read-out and setting: the same measure for `COc1ccc(C[C@H](N)C(=O)N[C@@H]2[C@H](O)[C@H](n3cnc4c(N(C)C)ncnc43)O[C@@H]2CO)cc1`: -1.14% [at 12 µM]; for `C=C1C=C(C(F)F)n2ncc(C(=O)NCCc3ccccc3OC)c2N1`: 1.69%.
For the compound `CC(=O)Nc1ccc(S(=O)(=O)NC2(C(F)(F)F)C(=O)NC(C)=C2C#N)cc1` (stereo not given), the Potency was 79.4 µM (active).
Consider `CN(CCOc1ccccc1)C(=O)c1cc(-c2ccco2)nc2ccccc12`, for which the Potency was 79.4 µM (active).
Same read-out and setting: the same measure for `CO/N=C(\C(=O)N[C@@H]1C(=O)N2C(C(=O)O)=C(COC(C)=O)CS[C@H]12)c1csc(N)n1` (stereo in doubt): 35.5 µM (active) and 79.4 µM (active) and 39.8 µM (active).
Turning to `Oc1ccc(-c2c(-c3ccccc3)nn3c(C(F)(F)F)cc(C(F)(F)F)nc23)cc1`, the “activity, negative = inhibition” value is -10.8% [at 12 µM].
Still for that read-out and setting: the same measure for `Cc1cn([C@H]2CC(F)[C@@H](CO)O2)c(=O)[nH]c1=O` (stereo not given in full): -4.8% [at 19.4 µM].
Same read-out and setting: in the case of `O=C(O)C1=C/C(=C/C=[N+]2c3cc(O)c(O[C@H]4OC(CO)[C@@H](O)[C@@H](O)[C@@H]4O)cc3C[C@@H]2C(=O)[O-])C[C@H](C(=O)O)N1` (stereo not given in full) it was -14.2%; in that of `COc1ccc(/C=C/c2ccccn2)cc1OC`, -24.3%.
Regarding `COc1ccc(Br)cc1/C=N/Nc1ccc(S(=O)(=O)Nc2ccccc2C(=O)O)cc1[N+](=O)[O-]`, the Potency was 39.8 µM (active).
In the case of `NC(=O)Nc1ccc(/C=C/c2ccnc3ccccc23)cc1`, the “activity, negative = inhibition” value was 3.65%.
`CCCC[C@H]1C(=O)N(c2ccccc2)N(c2ccc(O)cc2)C1=O`: the “activity, negative = inhibition” value was -4.08% [at 19.4 µM].
Turning to `CCCCC/C=C\CC1OC1CCCCCCCC(=O)O` (stereo not given), the activity, negative = inhibition was -0.735% [at 19.4 µM].
On the same count and under the same terms, the same measure for `O=C(O)c1cccc(N=NN2CCCCCC2)c1`: -8.29%.
Regarding `COc1c(O)cc2oc(-c3ccc(O)c(O)c3)cc(=O)c2c1O`, the Potency was 5.01 µM (active) and 752 nM (active).
For `Oc1ccc(Cl)c2c1CCC2`, the “activity, negative = inhibition” value was 2.83% [at 19.4 µM].
For `O=C(Nc1ccc([N+](=O)[O-])cc1)c1cnn2c1NC(=C1CC1)C=C2C(F)F`, the “activity, negative = inhibition” value is -1.53%.
As to `NCCC(=O)c1ccccc1N`, the activity, negative = inhibition was 1.11% [at 19.4 µM].
On the same count and under the same terms, the same measure for `COc1cc2nc(Cl)nc(NC3CC3)c2cc1OC`: -19.7%; for `Cc1csc(-c2nc3ccccc3n2C)n1`: -4.55% [at 19.4 µM].
`OCC(O)C(O)C(O)C(O)C=Nc1ccc(/C=C/c2ccnc3ccccc23)cc1` (stereo not given): the “activity, negative = inhibition” value is -1.15%.
`O=C(Nc1cccc(F)c1)N1CCC2(CC1)CCN(S(=O)(=O)c1ccccc1)CC2`: the activity, negative = inhibition is -9.65% [at 60.1 µM].
Same read-out and setting: in the case of `CC(=O)NC(=O)c1ccccc1O` it was -8.55% [at 19.4 µM].
As to `Cc1ccc(Cn2cnc3c(cnn3C(C)(C)C)c2=O)c(F)c1`, the “activity, negative = inhibition” value is -5.83%.
On the same count and under the same terms, in the case of `C[C@]12CC[C@@H]3C(=CCc4cc(O)ccc43)[C@@H]1CCC2=O` it was -6.88% [at 12 µM]; in that of `O=[N+]([O-])c1cccc(/C([O-])=C(/C(=S)Nc2ccccc2F)[n+]2ccccc2)c1`, 0.0734%; in that of `CN=C1S/C(=C\c2c(OC)cc(OC)cc2OC)C(=O)N1C`, 3.05%.
Consider `C=C1C(=CC=C2CCC[C@@]3(C)[C@@H]2CC[C@H]3[C@H](C)CCCC(C)C)C[C@@H](O)C[C@@H]1O`, for which the activity, negative = inhibition is -13.8% [at 19.4 µM].
For the compound `CC1(C)O[C@@H]2C[C@@H]3[C@H]4C[C@@H](F)C5=CC(=O)C=C[C@]5(C)[C@@]4(F)[C@@H](O)C[C@]3(C)[C@]2(C(=O)CO)O1`, the activity, negative = inhibition is -1.08% [at 60.1 µM].
Turning to `CCN(Cc1ccncc1)C(=O)[C@@H](CO)c1ccccc1`, the activity, negative = inhibition was -2.15% [at 12 µM] and -8.7% [at 19.4 µM].
Still for that read-out and setting: the same measure for `CC[C@H](C)[C@H](NC(=O)[C@@H](N)CCC(=O)O)C(=O)N[C@@H](CC(C)C)C(=O)N[C@@H](CC(=O)O)C(=O)N[C@H](C(=O)N1CCC[C@H]1C(=O)N[C@@H](CO)C(=O)N[C@H](C(=O)O)[C@@H](C)O)C(C)C`: 19.2% [at 60.1 µM].
For the compound `Cc1ccccc1NC(=O)CN1C(=O)N/C(=C\c2cccn2-c2cccc(C(=O)O)c2)C1=O`, the Potency is 14.1 µM (active).
As to `CC[C@]1([C@H]2O[C@@H]([C@@H]3O[C@](O)(CO)[C@@H](C)C[C@H]3C)C[C@H]2C)CC[C@@H]([C@]2(C)CC[C@@]3(C[C@@H](O)[C@@H](C)[C@@H]([C@H](C)[C@H](OC)[C@H](C)C(=O)O)O3)O2)O1`, the activity, negative = inhibition was -5.79% [at 19.4 µM].
Same read-out and setting: in the case of `O=c1/c(=C/c2ccc(CNS(=O)(=O)c3ccccc3)o2)sc2n1CCN=2` it was 3.56% [at 60.1 µM]; in that of `O=C(NC(=S)Nc1ncccn1)c1ccccc1Br`, -4.19%; in that of `C[C@@H](O)[C@@H]1NC(=O)[C@H](CCCCN)NC(=O)[C@H](Cc2c[nH]c3ccccc23)NC(=O)[C@H](Cc2ccccc2)NC(=O)[C@H](Cc2ccccc2)NC(=O)[C@H](CC(N)=O)NC(=O)[C@H](CCCCN)NC(=O)[C@@H](NC(=O)[C@@H]2CCCN2)CSSC[C@@H](C(=O)N[C@@H](CCCCN)C(=O)O)NC(=O)[C@H](CO)NC(=O)[C@H](CO)NC(=O)[C@H](Cc2ccccc2)NC1=O` (H-PCKNFFWKTFSSCK-OH; disulfide 2-13), 12.8% [at 60.1 µM].
`COc1ccc2[nH]cc(CCNc3nc(-c4cccc(NS(C)(=O)=O)c4)nc4ccccc34)c2c1`: the activity, negative = inhibition was -3.54% [at 60.1 µM].
For the compound `CN(C)c1ccc(C=Nc2ccc(/C=C/c3ccnc4ccccc34)cc2)cc1`, the “activity, negative = inhibition” value was -10.6%.
On to `C=C(C)C1CC=C(C)C(O)C1` (stereo not given), for which the “activity, negative = inhibition” value is -10.7% [at 60.1 µM].
For the compound `CC(=O)Nc1ccc(NC(=O)C2CCCN2S(=O)(=O)c2cccc(C(F)(F)F)c2)cc1` (stereo not given), the “activity, negative = inhibition” value was 3.23%.
In the case of `COc1ccc(-c2oc3ncnc(NCCCO)c3c2-c2ccc(OC)cc2)cc1`, the “activity, negative = inhibition” value was -15.8%.
`CN(C)c1ccc(/C=C/C=C/c2ccnc3ccccc23)cc1`: the “activity, negative = inhibition” value was -18.6%.
For the compound `CN(c1ccccc1)S(=O)(=O)c1ccc(Cl)c(C(=O)OCC(=O)NCc2ccco2)c1`, the Potency is 79.4 µM (active).
For the compound `CC(=O)/C(C)=N\O`, the “activity, negative = inhibition” value is -8.23% [at 19.4 µM].
The same measure, in the same setting: in the case of `COc1ccccc1CNc1ncncc1-c1cccnc1` it was -0.0728% [at 60.1 µM].
With `COc1ccc(NC(=O)COCc2cc(-c3ccco3)on2)cc1`, the “activity, negative = inhibition” value is -8.34% [at 60.1 µM].
As to `O=C1COc2c1ccc(O)c2O`, the Potency was 25.1 µM (active).
Consider `CCCCOc1ccc(C(=O)NO)cc1`, for which the “activity, negative = inhibition” value is 2.38%.
Same read-out and setting: the same measure for `OC(CBr)C[n+]1cccc2cc(Br)ccc21` (stereo not given): -4.74%.
As to `COc1ccc2c(=O)cc(-c3ccccc3)oc2c1O`, the “activity, negative = inhibition” value was -8.18% [at 19.4 µM].
As to `NC(=O)c1sc(-c2ccsc2)cc1N`, the “activity, negative = inhibition” value was 7.11% [at 19.4 µM].
Consider `O=C(c1cc(C(F)(F)F)cc(C(F)(F)F)c1)N1CCC2(CCCN(Cc3ccncc3)C2)CC1`, for which the activity, negative = inhibition was -8.33% [at 60.1 µM].
As to `O=C(O)c1ccc(NN=CC2=C(N3CCOCC3)/C(=C/c3ccccc3)CC2)cc1`, the Potency was 28.2 µM (active).
In the case of `O=C(Nc1ccc2nc(SCCOc3ccccc3)sc2c1)c1ccco1`, the “activity, negative = inhibition” value was 2.6%.
Same read-out and setting: in the case of `CCN(c1ccc(Cl)cc1)S(=O)(=O)c1nnc(NC(=O)c2ccco2)s1` it was -1.12%.
Consider `O=C1CSC(=S)N1/N=C/c1ccc(O)c([N+](=O)[O-])c1`, for which the Potency was 28.2 µM (active).
With `COCCNc1ccnc(-c2cccc(NS(C)(=O)=O)c2)n1`, the activity, negative = inhibition is -1.6% [at 60.1 µM].
Same read-out and setting: the same measure for `CCOC(=O)Cn1c(=O)sc2cccc(Cl)c21`: -6.5% [at 12 µM].
`CN(C)[C@@H]1C(=O)C(C(N)=O)=C(O)[C@@]2(O)C(=O)C3=C(O)c4c(O)ccc(Cl)c4[C@@H](O)[C@H]3C[C@@H]12`: the Potency was 89.1 µM (active).
Turning to `CN1CCOC1c1ccc(C2OCCN2C)cc1` (stereo not given), the Potency is 39.8 µM (active).
Consider `CCc1ccc2oc(-c3ccc(C)c(NC(=O)/C=C/c4ccco4)c3)nc2c1`, for which the “activity, negative = inhibition” value was -12.2%.
Still for that read-out and setting: in the case of `COCCn1c(=O)c(CCc2ccccc2)nc2cncnc21` it was 0.194% [at 60.1 µM].
On to `COc1cccc2c1C(=O)c1c(O)c3c(c(O)c1C2=O)CC(O)(C(C)=NNC(=O)c1ccc(Cl)c(Cl)c1)CC3OC1CC(N)C(O)C(C)O1` (stereo not given), for which the Potency is 17.8 µM (active).
Take `O=c1c(-c2ccc3c(c2)OCCO3)c(C(F)(F)F)oc2cc(O)cc(O)c12`: the “activity, negative = inhibition” value is -13.6%.
On the same count and under the same terms, the same measure for `Nc1nc2c(nc(Cl)n2C2OC(CO)C(O)C2O)c(=O)[nH]1` (stereo not given): -1.67% [at 60.1 µM].
On the same count and under the same terms, in the case of `C/C=C/NNC(=O)Cc1ccc(OC)cc1` it was 8.17%.
Consider `Cc1cc(C(=O)OCC(=O)NCc2ccco2)c(C)n1-c1ccccc1`, for which the Potency is 79.4 µM (active).
Take `CC(=O)OCC(=O)C1CCC2C3CCC4=CC(=O)CC[C@@]4(C)C3CC[C@]12C` (stereo not given in full): the activity, negative = inhibition is -6.68% [at 60.1 µM].
With `Cc1cccc(CN2Cc3cccc4c3[C@H](C=CC4)CC2=S)c1`, the “activity, negative = inhibition” value is -2.46%.
Still for that read-out and setting: in the case of `CCc1ccccc1NS(=O)(=O)c1ccc2nc(-c3ccccc3)[nH]c2c1` it was -4.51%.
The same measure, in the same setting: the same measure for `CC(=O)OC1C([N+]2(C)CCCCC2)C[C@H]2C3CC[C@H]4C[C@H](OC(C)=O)C([N+]5(C)CCCCC5)CC4(C)C3CCC12C` (stereo not given in full): -5.47% [at 19.4 µM]; for `CCOC(=O)c1cc2cc(-c3c(C(=O)OCC)oc4cc(O)cc(O)c4c3=O)ccc2o1`: -9.29%.
The same measure, in the same setting: the same measure for `COc1ccccc1OCCOc1ccc(/C=C2\C(=N)N3N=C(C)SC3=NC2=O)cc1`: -11.3%; for `CCCN1C(=O)C(NS(=O)(=O)c2ccc(N)cc2)(C(F)(F)F)C(C(=O)OC)=C1C` (stereo not given): -9.7%.
Take `CN(C)c1ccc(/C=C/c2sc3ccccc3[n+]2CCCCBr)cc1`: the “activity, negative = inhibition” value is -23.3%.
On the same count and under the same terms, in the case of `CN1CCCC1CCO[C@@](C)(c1ccccc1)c1ccc(Cl)cc1` (stereo not given in full) it was 0.404% [at 60.1 µM]; in that of `CC(C)(C)n1ncc2c(=O)n(Cc3ccc(C(=O)c4ccccc4)cc3)cnc21`, 10.6%; in that of `O=C(Nc1ccc(Cl)cc1)c1cnn2c1NC(=C1CC1)C=C2C(F)F`, -0.0234%.
Take `COc1ccc(C2=Nn3c(nnc3-c3ccccc3OC)SC2)cc1OC1CCCC1`: the Potency is 39.8 µM (active).
